The text below walks through data of the supplement of paper PMC10849652.

What all share (assay): log2 fold change, soluble protein after heating vs DMSO (PISA); higher = thermal stabilisation; K562 cells, 10 uM, 30 min; active = over 0.2 and 3.5 SD of the protein, either way, in both replicates (recomputed)
Compound in experiment [1]: NC(=O)Nc1cc(-c2cccc(F)c2)sc1C(=O)N[C@H]1CCCNC1
Put shortly:
(§1)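 K562 cells (2×10^6 cells/mL) were treated with 10 μM compound for 30 min, and aliquots were heated for 3 min over 48°C-58°C. Pooled aliquots were extracted in PBS with 0.5% NP-40 at 4°C, and the supernatant after 21,000xg for 90 min was measured by TMTpro 16plex LC-MS/MS with channel sums equalised. Reported thermal stability, relative to control samples and from duplicates, is a log2 fold change.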

Compound in experiment [2]: NC(=O)c1cnc(N[C@@H]2CCCC[C@@H]2N)nc1Nc1cccc(-n2nccn2)c1
In a few lines: as §1

Compound in experiment [3]: NC1(c2ccc(-c3nc4ccn5c(=O)[nH]nc5c4cc3-c3ccccc3)cc2)CCC1
In a few lines: as §1

Compound in experiment [4]: NCC(=O)Nc1ccc(-n2nc(C(F)(F)F)cc2-c2ccc3c(ccc4ccccc43)c2)cc1
Put shortly:
as §1

Compound in the next experiment: Nc1ccccc1NC(=O)c1ccc(CNC(=O)OCc2cccnc2)cc1 [entinostat]
Put shortly: as §1

Compound in the next experiment: O=C(CCCCCCC(=O)Nc1ccccc1)NO [vorinostat]
In a few lines: as §1

Compound in another experiment: O=C(CCCCCCNC(=O)c1cnc(N(c2ccccc2)c2ccccc2Cl)nc1)NO [citarinostat]
In a few lines:
as §1

Compound in another experiment: O=C(O)c1ccc2c(c1)nc(Nc1cccc(Cl)c1)c1ccncc12 [silmitasertib]
In a few lines: as §1

Compound in experiment [5]: O=C1NC(=O)C(c2cnc3ccccn23)=C1c1cn2c3c(cc(F)cc13)CN(C(=O)N1CCCCC1)CC2
In a few lines:
as §1

Compound in experiment [6]: c1cc(OCCN2CCCCC2)cc(-c2n[nH]c3ccc(-c4nnc[nH]4)cc23)c1
In a few lines:
as §1

Of roughly 7,900 targets only a part is listed; those with a hit were picked by preference. About 0.6% of all pairs of compound and target were hits. A number with no mark means an inactive call.

Sequence of UniProt O00629 (O00629 whole entry, looked up): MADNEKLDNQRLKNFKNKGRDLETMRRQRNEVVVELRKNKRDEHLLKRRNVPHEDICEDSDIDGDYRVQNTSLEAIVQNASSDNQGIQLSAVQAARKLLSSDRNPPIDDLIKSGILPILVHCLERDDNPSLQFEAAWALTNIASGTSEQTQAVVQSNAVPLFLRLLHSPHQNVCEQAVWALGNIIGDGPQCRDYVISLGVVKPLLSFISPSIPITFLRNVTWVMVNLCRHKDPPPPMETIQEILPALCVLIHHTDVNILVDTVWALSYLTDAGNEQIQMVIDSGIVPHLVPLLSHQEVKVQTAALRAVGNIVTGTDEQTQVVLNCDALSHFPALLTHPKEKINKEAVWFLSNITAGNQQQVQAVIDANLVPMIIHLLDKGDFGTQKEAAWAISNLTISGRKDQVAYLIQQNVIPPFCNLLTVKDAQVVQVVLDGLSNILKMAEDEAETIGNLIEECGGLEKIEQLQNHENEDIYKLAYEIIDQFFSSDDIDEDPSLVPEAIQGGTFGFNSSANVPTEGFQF
Sequence of UniProt Q96PC5 (Q96PC5 whole entry, looked up): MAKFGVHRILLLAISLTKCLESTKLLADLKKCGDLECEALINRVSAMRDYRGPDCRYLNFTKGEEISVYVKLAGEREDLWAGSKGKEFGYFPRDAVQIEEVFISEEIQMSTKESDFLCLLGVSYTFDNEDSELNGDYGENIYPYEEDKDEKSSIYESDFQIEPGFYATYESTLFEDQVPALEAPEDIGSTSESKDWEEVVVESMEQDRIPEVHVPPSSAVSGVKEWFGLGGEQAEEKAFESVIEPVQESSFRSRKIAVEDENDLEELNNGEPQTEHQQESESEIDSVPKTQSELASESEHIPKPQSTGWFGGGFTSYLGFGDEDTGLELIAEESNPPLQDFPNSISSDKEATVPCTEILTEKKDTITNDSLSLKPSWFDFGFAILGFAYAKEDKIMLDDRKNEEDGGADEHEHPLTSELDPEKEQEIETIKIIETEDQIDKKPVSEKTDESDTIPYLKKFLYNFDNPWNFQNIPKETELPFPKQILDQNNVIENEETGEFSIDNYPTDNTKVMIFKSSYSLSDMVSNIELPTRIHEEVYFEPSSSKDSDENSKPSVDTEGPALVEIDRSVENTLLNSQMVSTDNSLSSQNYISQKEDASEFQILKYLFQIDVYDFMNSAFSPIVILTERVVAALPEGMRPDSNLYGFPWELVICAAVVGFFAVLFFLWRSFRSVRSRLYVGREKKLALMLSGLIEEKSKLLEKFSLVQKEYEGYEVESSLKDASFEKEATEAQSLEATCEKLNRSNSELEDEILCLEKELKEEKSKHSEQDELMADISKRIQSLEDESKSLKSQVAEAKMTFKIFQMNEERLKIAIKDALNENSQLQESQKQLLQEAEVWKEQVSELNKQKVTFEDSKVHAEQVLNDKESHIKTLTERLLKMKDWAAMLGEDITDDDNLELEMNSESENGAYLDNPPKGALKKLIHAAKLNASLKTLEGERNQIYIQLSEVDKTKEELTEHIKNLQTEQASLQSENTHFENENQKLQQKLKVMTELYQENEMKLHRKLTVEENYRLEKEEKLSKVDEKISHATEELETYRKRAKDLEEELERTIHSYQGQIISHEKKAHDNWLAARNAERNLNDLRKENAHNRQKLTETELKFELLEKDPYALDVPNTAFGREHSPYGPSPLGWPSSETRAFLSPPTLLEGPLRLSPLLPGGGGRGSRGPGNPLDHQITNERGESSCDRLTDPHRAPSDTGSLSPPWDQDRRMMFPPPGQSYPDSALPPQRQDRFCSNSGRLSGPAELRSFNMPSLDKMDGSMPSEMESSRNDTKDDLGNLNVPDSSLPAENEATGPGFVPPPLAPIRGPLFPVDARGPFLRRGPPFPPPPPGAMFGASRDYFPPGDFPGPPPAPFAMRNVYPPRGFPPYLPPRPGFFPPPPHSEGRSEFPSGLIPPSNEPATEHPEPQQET
Sequence of UniProt Q8WWC4 (Q8WWC4 whole entry, looked up): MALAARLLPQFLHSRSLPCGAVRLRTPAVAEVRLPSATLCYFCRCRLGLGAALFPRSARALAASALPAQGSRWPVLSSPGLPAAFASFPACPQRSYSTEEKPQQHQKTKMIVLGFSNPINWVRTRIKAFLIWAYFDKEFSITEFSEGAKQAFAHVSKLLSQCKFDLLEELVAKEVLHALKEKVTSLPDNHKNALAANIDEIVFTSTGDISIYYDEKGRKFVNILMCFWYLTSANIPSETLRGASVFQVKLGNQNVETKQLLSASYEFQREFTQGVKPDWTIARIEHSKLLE
Sequence of UniProt P45983 (P45983 whole entry, looked up): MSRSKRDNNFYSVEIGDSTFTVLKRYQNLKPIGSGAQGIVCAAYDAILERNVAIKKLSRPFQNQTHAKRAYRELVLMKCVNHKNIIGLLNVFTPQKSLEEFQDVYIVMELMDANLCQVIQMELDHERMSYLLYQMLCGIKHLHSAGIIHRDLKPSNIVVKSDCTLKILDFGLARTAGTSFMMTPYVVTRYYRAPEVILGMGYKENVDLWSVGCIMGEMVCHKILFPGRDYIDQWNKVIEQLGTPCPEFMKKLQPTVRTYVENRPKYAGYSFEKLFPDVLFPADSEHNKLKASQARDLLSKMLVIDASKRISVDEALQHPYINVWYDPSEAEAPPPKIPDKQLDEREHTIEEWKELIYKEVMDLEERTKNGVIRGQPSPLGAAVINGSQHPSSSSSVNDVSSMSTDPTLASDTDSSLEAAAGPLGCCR
Sequence of UniProt Q14653 (Q14653 whole entry, looked up): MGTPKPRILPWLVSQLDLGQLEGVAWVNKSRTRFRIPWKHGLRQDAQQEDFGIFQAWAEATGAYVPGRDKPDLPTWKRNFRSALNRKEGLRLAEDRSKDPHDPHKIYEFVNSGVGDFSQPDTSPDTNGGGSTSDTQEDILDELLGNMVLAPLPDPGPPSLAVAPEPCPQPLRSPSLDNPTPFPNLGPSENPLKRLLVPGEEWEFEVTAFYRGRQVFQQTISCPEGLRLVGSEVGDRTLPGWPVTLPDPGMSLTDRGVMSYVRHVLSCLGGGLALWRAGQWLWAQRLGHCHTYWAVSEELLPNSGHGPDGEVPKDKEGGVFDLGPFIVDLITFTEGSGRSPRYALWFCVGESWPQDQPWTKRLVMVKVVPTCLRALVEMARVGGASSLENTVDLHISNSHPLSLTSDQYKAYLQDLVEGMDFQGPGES
Sequence of UniProt Q9GZY8 (Q9GZY8 whole entry, looked up): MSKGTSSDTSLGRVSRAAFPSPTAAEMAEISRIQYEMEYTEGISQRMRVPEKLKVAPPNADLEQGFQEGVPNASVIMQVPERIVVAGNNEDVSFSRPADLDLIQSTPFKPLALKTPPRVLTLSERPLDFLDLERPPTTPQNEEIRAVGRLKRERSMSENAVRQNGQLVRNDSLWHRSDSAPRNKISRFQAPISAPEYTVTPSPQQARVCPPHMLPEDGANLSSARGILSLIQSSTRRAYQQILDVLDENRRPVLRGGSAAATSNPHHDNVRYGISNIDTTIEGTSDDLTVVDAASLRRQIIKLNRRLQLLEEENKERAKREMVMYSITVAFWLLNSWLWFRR
Sequence of UniProt P29966 (P29966 whole entry, looked up): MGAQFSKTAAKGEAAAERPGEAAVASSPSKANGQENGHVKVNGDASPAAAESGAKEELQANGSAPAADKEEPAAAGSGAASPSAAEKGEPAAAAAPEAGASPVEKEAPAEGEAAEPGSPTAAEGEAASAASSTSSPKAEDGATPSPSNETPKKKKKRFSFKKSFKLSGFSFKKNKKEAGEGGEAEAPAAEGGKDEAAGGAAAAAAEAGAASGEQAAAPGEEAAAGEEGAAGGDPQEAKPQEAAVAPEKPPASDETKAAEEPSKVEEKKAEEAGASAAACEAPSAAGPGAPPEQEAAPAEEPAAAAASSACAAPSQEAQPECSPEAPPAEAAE
Sequence of UniProt Q9H0C8 (Q9H0C8 whole entry, looked up): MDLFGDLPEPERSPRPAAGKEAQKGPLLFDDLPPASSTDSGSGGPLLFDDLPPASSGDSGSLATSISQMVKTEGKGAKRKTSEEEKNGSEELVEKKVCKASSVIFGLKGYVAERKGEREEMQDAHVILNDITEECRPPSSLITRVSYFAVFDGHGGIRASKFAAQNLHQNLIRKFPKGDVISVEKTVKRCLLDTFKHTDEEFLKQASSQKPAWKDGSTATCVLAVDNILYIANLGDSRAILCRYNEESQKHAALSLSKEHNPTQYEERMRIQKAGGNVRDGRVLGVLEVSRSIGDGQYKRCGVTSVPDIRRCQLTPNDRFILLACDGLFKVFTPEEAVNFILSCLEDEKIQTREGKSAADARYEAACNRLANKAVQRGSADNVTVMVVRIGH
Sequence of UniProt P45984 (P45984 whole entry, looked up): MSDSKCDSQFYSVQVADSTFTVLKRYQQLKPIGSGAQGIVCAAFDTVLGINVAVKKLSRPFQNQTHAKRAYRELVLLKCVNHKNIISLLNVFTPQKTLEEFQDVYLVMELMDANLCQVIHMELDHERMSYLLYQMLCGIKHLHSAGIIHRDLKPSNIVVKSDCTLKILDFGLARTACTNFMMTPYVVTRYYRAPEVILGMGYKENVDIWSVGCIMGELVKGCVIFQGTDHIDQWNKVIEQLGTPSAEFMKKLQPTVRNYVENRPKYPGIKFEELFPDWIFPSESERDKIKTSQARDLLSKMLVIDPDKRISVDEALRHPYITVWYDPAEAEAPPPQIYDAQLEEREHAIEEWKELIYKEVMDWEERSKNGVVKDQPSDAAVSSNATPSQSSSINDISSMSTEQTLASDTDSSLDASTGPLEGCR
Sequence of UniProt P22692 (P22692 whole entry, looked up): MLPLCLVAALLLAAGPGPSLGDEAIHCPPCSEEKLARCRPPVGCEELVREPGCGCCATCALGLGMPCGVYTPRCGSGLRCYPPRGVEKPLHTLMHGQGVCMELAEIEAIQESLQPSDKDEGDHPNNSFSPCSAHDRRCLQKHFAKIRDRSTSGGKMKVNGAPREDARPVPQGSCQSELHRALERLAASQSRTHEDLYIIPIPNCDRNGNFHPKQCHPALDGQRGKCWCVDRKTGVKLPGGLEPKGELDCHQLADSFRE

For MAPK9 (UniProt P45984), the log2 fold change is -0.058 in [1]; -0.023 in experiment [2]; -0.053 in experiment [3]; -0.022 in experiment [4]; -0.028 with entinostat; -0.058 in the experiment with vorinostat. The log2 fold change with citarinostat was -0.022; with silmitasertib, -0.012; in [5], -0.102; in experiment [6], 0.187.

In the case of IGFBP4 (UniProt P22692), the log2 fold change in [1] was -0.019; in experiment [2], 0.032; in experiment [3], -0.011; in [4] it was -0.02; with entinostat it was 0.022; in the experiment with vorinostat it was -0.017. In addition, the log2 fold change in the experiment with citarinostat is -0.124; in the experiment with silmitasertib, 0.119; in experiment [5] it was 0.044; in [6] it was 0.15.

Turning to ILKAP (UniProt Q9H0C8), the log2 fold change was 0.015 in experiment [1]; -0.052 in experiment [2]; -0.224 in [3]; -0.164 in [4]; 0.038 with entinostat; 0.06 in the experiment with vorinostat. Moreover, the log2 fold change with citarinostat was 0.123; in the experiment with silmitasertib, 0.004; in [5], -0.144; in [6] it was -0.003.

Regarding JMJD6 isoform 3 (UniProt Q6NYC1), the log2 fold change in experiment [1] was 0.01; in experiment [2], -0.057; in [3], -0.068; in experiment [4] it was -0.019; with entinostat, 0.039; with vorinostat it was 0.048. The log2 fold change is 0.064 in the experiment with citarinostat, 0.081 in the experiment with silmitasertib, -0.061 in experiment [5] and -0.014 in experiment [6].

As for L2HGDH (UniProt Q9H9P8), the log2 fold change in experiment [1] is -0.035; in experiment [2], -0.026; in experiment [3], -0.145; in [4], 0.007; with entinostat, -0.012; with vorinostat it was -0.014. For the same target, the log2 fold change is 0.029 with citarinostat, 0.15 with silmitasertib, -0.053 in [5] and 0.029 in [6].

As for MARCKS (UniProt P29966), the log2 fold change was -0.018 in experiment [1]; 0.108 in experiment [2]; 0.038 in experiment [3]; 0.07 in experiment [4]; -0.074 with entinostat; -0.159 in the experiment with vorinostat. In addition, the log2 fold change in the experiment with citarinostat is 0.062; with silmitasertib it was -0.021; in experiment [5] it was 0.031; in experiment [6] it was -0.08.

Turning to MAIP1 (UniProt Q8WWC4), the log2 fold change in experiment [1] was -0.061; in experiment [2] it was -0.06; in [3] it was -0.129; in experiment [4], -0.009; in the experiment with entinostat, -0.015; with vorinostat, 0.017. For the same target, the log2 fold change is 0.076 with citarinostat, -0.012 in the experiment with silmitasertib, -0.085 in experiment [5] and -0.012 in experiment [6].

In the case of MFF (UniProt Q9GZY8), the log2 fold change is -0.098 in experiment [1]; -0.224 (active) in experiment [2]; -0.125 in experiment [3]; -0.102 in [4]; -0.015 with entinostat; 0.006 in the experiment with vorinostat. The log2 fold change with citarinostat was -0.007; with silmitasertib, 0.04; in [5], -0.06; in experiment [6], -0.135.

KPNA4 (UniProt O00629): the log2 fold change in experiment [1] was -0.06; in experiment [2], -0.054; in [3], -0.072; in experiment [4], -0.053; in the experiment with entinostat it was -0.01; with vorinostat, 0.019. Besides, the log2 fold change with citarinostat is 0.051; in the experiment with silmitasertib, 0.065; in experiment [5], -0.017; in [6] it was -0.111.

Take IRF3 (UniProt Q14653): the log2 fold change in [1] is 0.221 (active); in experiment [2] it was -0.021; in [3] it was -0.021; in experiment [4], -0.022; with entinostat, -0.078; with vorinostat, 0.06. The log2 fold change with citarinostat is 0.028; in the experiment with silmitasertib, -0.044; in [5], -0.047; in experiment [6] it was -0.028.

In the case of MAPK8 isoform 3 (UniProt P45983), the log2 fold change in experiment [1] was -0.05; in experiment [2] it was -0.02; in experiment [3] it was -0.062; in experiment [4], -0.05; in the experiment with entinostat, 0.001; with vorinostat, -0.027. Further, the log2 fold change in the experiment with citarinostat is -0.049; in the experiment with silmitasertib, 0.008; in experiment [5] it was -0.044; in experiment [6], 0.362.

Regarding MIA2 (UniProt Q96PC5), the log2 fold change in [1] is 0.03; in experiment [2] it was -0.03; in experiment [3], 0.06; in experiment [4], -0.032; in the experiment with entinostat it was -0.009; with vorinostat, 0.009. Further, the log2 fold change in the experiment with citarinostat was 0.059; with silmitasertib, 0.083; in [5] it was -0.045; in [6], -0.058.

As for LARP7 isoform 3 (UniProt Q4G0J3), the log2 fold change in experiment [1] is -0.011; in [2] it was -0.116; in experiment [3] it was -0.129; in [4] it was -0.019; with entinostat, -0.007; with vorinostat it was 0.082. Besides, the log2 fold change with citarinostat was 0.043; in the experiment with silmitasertib it was 0.03; in [5], -0.034; in [6], -0.065.

Turning to IRAK4 (UniProt Q9NWZ3), the log2 fold change is 0.349 (active) in experiment [1]; -0.088 in experiment [2]; -0.281 (active) in [3]; -0.008 in experiment [4]; 0.053 in the experiment with entinostat; 0.05 with vorinostat. Besides, the log2 fold change is 0.002 with citarinostat, 0.027 in the experiment with silmitasertib, -0.024 in [5] and -0.019 in experiment [6].

As for MAGI1 (UniProt Q96QZ7), the log2 fold change in experiment [1] is -0.069; in [2], -0.042; in [3], 0.003; in experiment [4], -0.022; in the experiment with entinostat, 0.019; with vorinostat it was 0.07. The log2 fold change with citarinostat was 0.022; with silmitasertib, 0.125; in [5], 0.035; in [6], -0.081.
